# Source: PubChem BioAssay (NCATS)
# “And” between values parts separate entries of the source, which are not always exact repeats. Equal values may be shown once. Records with an inconclusive call do not appear. The source made the active and inactive calls. Unless noted, how the calls were made is not given here.
# What was measured:
# [1] = qHTS profiling for inhibitors of Plasmodium falciparum (3D7) proliferation (AID 743322);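 further: infected erythrocytes exposed to compound for 72 h before lysis; 100% = DMSO vehicle wells and 0% = 0.29 µM artemisinin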; settings: P. falciparum 3D7 proliferation; at 28.7 µM (top of the series)
# Procedure, shortened: (§1)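 Parasite DNA was quantified by SYBR Green I fluorescence (ex 485, em 535 nm) after overnight lysis in saponin/Triton buffer at room temperature. Cultures at 0.3% parasitemia and 2.5% hematocrit were first exposed to compound for 72 h at 37 C; signals were normalised to artemisinin (0.29 uM) and vehicle wells.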
# [2] = qHTS profiling for inhibitors of Plasmodium falciparum (DD2) proliferation (AID 743323); settings: lower = more inhibition; at 28.7 µM (top of the series)
# Procedure, shortened: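 1536-well qHTS; infected RBCs 0.3% parasitemia/2.5% Hct final; cpd 72 h 37 C 5% CO2; lysis buffer + SYBR Green I, o/n RT dark; FI 485/535; norm. to 0.29 uM artemisinin and DMSO, plate-stack corrected.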
# [3] = qHTS profiling for inhibitors of Plasmodium falciparum (HB3) proliferation (AID 743324; active means well fitted curve in the direction sought with a large enough effect; an effect the other way counts as inactive or inconclusive;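 further: 100% = DMSO vehicle wells and 0% = artemisinin-treated control wells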); settings: Plasmodium falciparum HB3 blood-stage proliferation; at 28.7 µM (top of the series)
# Procedure, shortened: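 SYBR Green fluorescence (485 ex/535 em) of lysed cultures, incubated overnight at room temperature in the dark, quantifies parasite DNA. Infected erythrocytes at 0.3% parasitemia and 2.5% hematocrit were exposed 72 h; values normalized to DMSO and 0.29 uM artemisinin controls.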
# [4] = qHTS profiling of the MIPE4 collection as inhibitors of Plasmodium falciparum (3D7) proliferation (AID 743344);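 further: scaled between DMSO vehicle wells and 0.29 µM artemisinin as full inhibition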; settings: P. falciparum 3D7 in erythrocytes, SYBR Green DNA fluorescence, 72 h; at 28.5 µM (top of the series) unless noted
# Procedure, shortened: as §1
# [5] = qHTS profiling of the MIPE4 collection as inhibitors of Plasmodium falciparum (DD2) proliferation (AID 743345); settings: P. falciparum Dd2 in erythrocytes, SYBR Green DNA, 72 h; at 28.5 µM (top of the series) unless noted
# Procedure, shortened: as §1
# [6] = qHTS profiling of the MIPE4 collection as inhibitors of Plasmodium falciparum (DD2) proliferation (Rep 2) (AID 743346); settings: P. falciparum Dd2 in erythrocytes, SYBR Green DNA, 72 h; at 28.5 µM (top of the series) unless noted
# Procedure, shortened: as §1
# [7] = qHTS profiling of the MIPE4 collection as inhibitors of Plasmodium falciparum (HB3) proliferation (AID 743347);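 further: plate controls were DMSO vehicle wells for no effect and artemisinin wells for full effect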; settings: P. falciparum HB3 in erythrocytes, SYBR Green DNA, 72 h; at 28.5 µM (top of the series) unless noted
# Procedure, shortened: as §1
# [8] = High-throughput drug toxicity screening in the BPDCN cell line Gen2.2 (AID 1224824); settings: Gen2.2 BPDCN cells; at 45.8 µM (top of the series) unless noted;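 further: cells exposed to compounds for 48 h before reading; 100% = DMSO and 0% = bortezomib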
# Procedure, shortened: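 Readout is ATP luminescence from Gen2.2 cells after two days of drug exposure in serum-containing medium at 37 °C. Values express percent activity, with vehicle defining full signal and 9.2 uM bortezomib defining zero.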
# [9] = qHTS assay for cell viability of HEK293 cells (AID 743288; active means well fitted curve in the direction sought with a large enough effect; an effect the other way counts as inactive or inconclusive; further: on the % scale 0 is the no-effect control and ±100 the full control effect; nearly all actives have a fitted effect of over 50% in size); settings: ATP luminescence (CellTiter-Glo), 18 h, stronger effect = lower value
# Procedure, shortened: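 HEK293, 18 h, 37 C, ATP luminescence. Cells at 2,000/well were allowed at least 5 h to settle before dosing; CellTiter-Glo developed 30 min at RT.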
# [10] = qHTS assay for cell viability of the p53RE-bla HCT-116 cell line (AID 743292; active means well fitted curve in the direction sought with a large enough effect; an effect the other way counts as inactive or inconclusive; further: on the % scale 0 is the no-effect control and ±100 the full control effect; nearly all actives have a fitted effect of over 55% in size)
# Procedure, shortened: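 Compound-exposed HCT-116 (p53RE-bla) cells, 4,000 per well, were kept 16 h at 37 C following a 5 h preincubation. Cell number was estimated from total ATP by CellTiter-Glo luminescence read after 30 min at room temperature.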
smiles,measurement,setting,value
COC(=O)C1C2CC3c4[nH]c5cc(OC)ccc5c4CCN3CC2CC(OC(=O)c2cc(OC)c(OC)c(OC)c2)C1OC (stereo unspecified),remaining parasite growth % (stronger effect = lower value),[1],1.2%
same,"activity, percent of control",[2],9.89%
same,"remaining proliferation (% of control), lower = more inhibition",[3],2.79%
same,"parasite growth, % of DMSO control",[4],10.2%
same,"parasite growth remaining, % of DMSO control (lower = more inhibition)",[5],39.3%
same,"parasite growth, % of control (lower = inhibition)",[6],20%
same,"growth, % of control",[7],9.05%
same,"cell viability, % of control (lower = more cytotoxic)",[8],120%
COC(=O)[C@H](CCCN=C(N)N)NS(=O)(=O)c1ccc(C)cc1,"cell viability, % of control (lower = more cytotoxic)",[8],94.4%
CC(=O)N[C@H]1[C@@H]([C@H](O)[C@H](O)CO)OC(C(=O)O)=C[C@@H]1N=C(N)N,"cell viability, % of control (lower = more cytotoxic)",[8],114%
COc1cccc2c1C(=O)c1c(O)c3c(c(O)c1C2=O)C[C@@](O)(C(=O)CO)C[C@H]3O[C@H]1C[C@H](N)[C@H](O)[C@H](C)O1,remaining parasite growth % (stronger effect = lower value),[1],-4.47%
same,"activity, percent of control",[2],-1.95%
same,"remaining proliferation (% of control), lower = more inhibition",[3],4.32%
same,"parasite growth, % of DMSO control",[4],3.34%
same,"parasite growth remaining, % of DMSO control (lower = more inhibition)",[5],5.82%
same,"parasite growth, % of control (lower = inhibition)",[6],5.25%
same,"growth, % of control",[7],1.64%
same,"cell viability, % of control (lower = more cytotoxic)",[8],6.45%
COc1cc2c(cc1OC)[C@@H]1C(=O)c3ccc4c(c3O[C@@H]1CO2)C=CC(C)(C)O4,remaining parasite growth % (stronger effect = lower value),[1],39.1%
same,"activity, percent of control",[2],44.5%
same,"remaining proliferation (% of control), lower = more inhibition",[3],17.6%
same,"parasite growth, % of DMSO control",[4],45.9%
same,"parasite growth remaining, % of DMSO control (lower = more inhibition)",[5],91.2%
same,"parasite growth, % of control (lower = inhibition)",[6],39.7%
same,"growth, % of control",[7],47.7%
same,"cell viability, % of control (lower = more cytotoxic)",[8],7.01%
O=C1c2cccc(O)c2C(=O)c2c(O)cc(CO)cc21,max response,[9],-3.37% (inactive)
same,outcome,[10],inactive
same,"cell viability, % of control (lower = more cytotoxic)",[8],161%
CC(C)[C@H](CO)Nc1nc(Nc2cccc(Cl)c2)c2ncn(C(C)C)c2n1,"parasite growth, % of DMSO control",[4],8.7%
same,"parasite growth remaining, % of DMSO control (lower = more inhibition)",[5],21.1%
same,"parasite growth, % of control (lower = inhibition)",[6],17.2%
same,"growth, % of control",[7],5.25%
same,"cell viability, % of control (lower = more cytotoxic)",[8],2.15%
NC(=O)c1ncn([C@@H]2O[C@H](CO)[C@@H](O)[C@@H]2O)c1N,remaining parasite growth % (stronger effect = lower value),[1],94.2%
same,"activity, percent of control",[2],92.4%
same,"remaining proliferation (% of control), lower = more inhibition",[3],92.9%
same,"parasite growth, % of DMSO control",[4],96.5%
same,"parasite growth remaining, % of DMSO control (lower = more inhibition)",[5],91.5%
same,"parasite growth, % of control (lower = inhibition)",[6],95.2%
same,"growth, % of control",[7],68.2%
same,"cell viability, % of control (lower = more cytotoxic)",[8],191%
Nc1ccn(C[C@@H](CO)OCP(=O)(O)O)c(=O)n1,"cell viability, % of control (lower = more cytotoxic)",[8],138% [at 23.2 µM]
CC(N[C@H]1CCCC[C@H]1NC(=O)c1ccc(Cl)cc1)c1cccc2ccccc12 (stereo partly specified),"cell viability, % of control (lower = more cytotoxic)",[8],114%
CN[C@H](CC(C)C)C(=O)N[C@H]1C(=O)N[C@@H](CC(N)=O)C(=O)N[C@@H]2C(=O)N[C@H]3C(=O)N[C@H](C(=O)N[C@H](C(=O)O)c4cc(O)cc(O)c4-c4cc3ccc4O)[C@H](O)c3ccc(c(Cl)c3)Oc3cc2cc(c3O[C@@H]2O[C@H](CO)[C@@H](O)[C@H](O)[C@@H]2O[C@H]2C[C@](C)(N)[C@H](O)[C@H](C)O2)Oc2ccc(cc2Cl)[C@H]1O,"parasite growth, % of DMSO control",[4],387%
same,"cell viability, % of control (lower = more cytotoxic)",[8],160%
NC1=N[C@H]2[C@H](CS[C@H]2CCCCC(=O)O)N1,"cell viability, % of control (lower = more cytotoxic)",[8],175% [at 23.2 µM]
O=C(O)CCCCC(CCSCc1ccccc1)SCc1ccccc1 (stereo unspecified),remaining parasite growth % (stronger effect = lower value),[1],84%
same,"activity, percent of control",[2],84%
same,"remaining proliferation (% of control), lower = more inhibition",[3],70.4%
same,"parasite growth, % of DMSO control",[4],76.2%
same,"parasite growth remaining, % of DMSO control (lower = more inhibition)",[5],96.3%
same,"parasite growth, % of control (lower = inhibition)",[6],61.5%
same,"growth, % of control",[7],63.9%
same,"cell viability, % of control (lower = more cytotoxic)",[8],54.3%
O=C(O)C(=O)Nc1cccc(C2=NN=N[N]2)c1,"cell viability, % of control (lower = more cytotoxic)",[8],222%
COc1cc(OC)c(NC(=O)Nc2cc(C)on2)cc1Cl,"parasite growth, % of DMSO control",[4],69.1%
same,"parasite growth remaining, % of DMSO control (lower = more inhibition)",[5],100%
same,"parasite growth, % of control (lower = inhibition)",[6],54.6%
same,"growth, % of control",[7],81.5%
same,"cell viability, % of control (lower = more cytotoxic)",[8],187%
C[C@H](CCC(=O)O)[C@H]1CC[C@H]2[C@@H]3[C@H](O)C[C@@H]4C[C@H](O)CC[C@]4(C)[C@@H]3CC[C@]12C,"cell viability, % of control (lower = more cytotoxic)",[8],114%
Cn1c(Nc2ccc(C(F)(F)F)cc2)nc2cc(Oc3ccnc(-c4ncc(C(F)(F)F)[nH]4)c3)ccc21,remaining parasite growth % (stronger effect = lower value),[1],-1.53%
same,"activity, percent of control",[2],0.692%
same,"remaining proliferation (% of control), lower = more inhibition",[3],-0.79%
same,"parasite growth, % of DMSO control",[4],7.02%
same,"parasite growth remaining, % of DMSO control (lower = more inhibition)",[5],10.9%
same,"parasite growth, % of control (lower = inhibition)",[6],19.4%
same,"growth, % of control",[7],8.58%
same,"cell viability, % of control (lower = more cytotoxic)",[8],9.63%
OC[C@@H](O)[C@@H](O)[C@H](O)[C@@H](O)CO,max response,[9],-5.81% (inactive)
same,"parasite growth, % of DMSO control",[4],100%
same,"parasite growth remaining, % of DMSO control (lower = more inhibition)",[5],91.5%
same,"parasite growth, % of control (lower = inhibition)",[6],92%
same,"growth, % of control",[7],70.6%
same,"cell viability, % of control (lower = more cytotoxic)",[8],201%
O=[N+]([O-])c1cn2c(n1)OC[C@@H](OCc1ccc(OC(F)(F)F)cc1)C2,"parasite growth, % of DMSO control",[4],94.2% and 79.4%
same,"parasite growth remaining, % of DMSO control (lower = more inhibition)",[5],99.7% and 101%
same,"parasite growth, % of control (lower = inhibition)",[6],155% and 70.1%
same,"growth, % of control",[7],98.1% and 86.3%
same,"cell viability, % of control (lower = more cytotoxic)",[8],110%
COc1ccc([C@@H]2CNC(=O)C2)cc1OC1CCCC1,"parasite growth, % of DMSO control",[4],106%
same,"parasite growth remaining, % of DMSO control (lower = more inhibition)",[5],96.4%
same,"parasite growth, % of control (lower = inhibition)",[6],67%
same,"growth, % of control",[7],102%
same,"cell viability, % of control (lower = more cytotoxic)",[8],107%
Cc1nc(NC(=O)N2CCC[C@@H]2C(N)=O)sc1-c1ccnc(C(C)(C)C(F)(F)F)c1,"parasite growth, % of DMSO control",[4],13.3%
same,"parasite growth remaining, % of DMSO control (lower = more inhibition)",[5],36.1%
same,"parasite growth, % of control (lower = inhibition)",[6],24%
same,"growth, % of control",[7],5.19%
same,"cell viability, % of control (lower = more cytotoxic)",[8],21%
C=CC(=O)N1CCc2ccc(-n3c(=O)ccc4cnc5ccc(-c6cnn(C)c6)cc5c43)cc21,"parasite growth, % of DMSO control",[4],5.53%
same,"parasite growth remaining, % of DMSO control (lower = more inhibition)",[5],8.35%
same,"parasite growth, % of control (lower = inhibition)",[6],8.38%
same,"growth, % of control",[7],4.27%
same,"cell viability, % of control (lower = more cytotoxic)",[8],1.99%
CC(=O)[C@]1(O)Cc2c(O)c3c(c(O)c2[C@@H](O[C@H]2C[C@H](N)[C@@H](O)[C@H](C)O2)C1)C(=O)c1ccccc1C3=O,"parasite growth, % of DMSO control",[4],27.7%
same,"parasite growth remaining, % of DMSO control (lower = more inhibition)",[5],46.3%
same,"parasite growth, % of control (lower = inhibition)",[6],49%
same,"growth, % of control",[7],11.5%
same,"cell viability, % of control (lower = more cytotoxic)",[8],6.08%
CCCCC(=O)O[C@]1(C(=O)CO)[C@@H](C)C[C@H]2[C@@H]3CCC4=CC(=O)C=C[C@]4(C)[C@@]3(F)[C@@H](O)C[C@@]21C,"parasite growth, % of DMSO control",[4],13.5%
same,"parasite growth remaining, % of DMSO control (lower = more inhibition)",[5],78.8%
same,"parasite growth, % of control (lower = inhibition)",[6],54.9%
same,"growth, % of control",[7],22.8%
same,"cell viability, % of control (lower = more cytotoxic)",[8],44%
Cn1cnc2c(F)c(Nc3ccc(Br)cc3F)c(C(=O)NOCCO)cc21,"parasite growth, % of DMSO control",[4],86.6%
same,"parasite growth remaining, % of DMSO control (lower = more inhibition)",[5],88%
same,"parasite growth, % of control (lower = inhibition)",[6],76.8%
same,"growth, % of control",[7],84.6%
same,"cell viability, % of control (lower = more cytotoxic)",[8],4.85%
